# The list is not random: actives were taken first. Their share in the collection is about 15%.
# SARS PLP yeast: inhibitors of SARS-CoV papain-like protease in yeast. AID 485353. S. cerevisiae expressing SARS-CoV PLpro, growth rescue. Potency, µM (titrated, usually from 32.9 µM), inactives show top-dose activity, positive = growth rescue, hits mostly activators. 330,000 tested, 0.19% active; calls by dose curve; note: potency is the fitted concentration of half-maximal effect; 0% is about no effect; nearly all actives have a fitted effect of over 55% in size
# HCV inhibitor: HCV inhibition | Huh7.5.1 HCVcc-Cre infection, luciferase reporter, 44 h | Potency, µM (titrated, usually from 41.8 µM), inactives show at the highest dose activity change, negative = inhibition, hits mostly inhibitors | 340,000 tested, 3.4% active | AID 651820; note: potency is the fitted concentration of half-maximal effect; % is set by controls: 0 for no effect and ±100 for the full control effect
#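 Reporter virus HCVcc-Cre (~0.5 moi) infects cells exposed to compound; seeding density 1,000 cells/well with 4 h settling beforehand. Luminescence, 15 sec read, taken 44 h post-infection following a 15 min RT substrate incubation.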
# Pf growth 96h: inhibits malaria parasite growth, 96 h | P. falciparum luciferase reporter growth, 96 h | Potency, µM (highest dose often 28.7 µM), for the others: top-dose activity change, negative = inhibition, usual class: inhibitors | 320,000 tested, 6.9% active | AID 504834; note: potency is the fitted concentration of half-maximal effect; % is set by controls: 0 for no effect and ±100 for the full control effect
#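 96 h incubation, 37 C, 5% CO2, of luciferase-reporter P. falciparum-infected RBCs (2% hematocrit, 0.05% parasitemia final) with test compounds; endpoint luminescence.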
# Pf growth 48h: P. falciparum growth inhibition at 48 hours (one generation). P. falciparum luciferase growth in erythrocytes, 48 h. Potency, µM (doses to about 28.7 µM), for inactives: at the top dose activity change, negative = inhibition, most hits filed as inhibitors. 310,000 tested, 5.9% active; note: potency is the fitted concentration of half-maximal effect; % is set by controls: 0 for no effect and ±100 for the full control effect
#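 Cell-based growth assay: transgenic P. falciparum expressing firefly luciferase, cultured in red cells within RPMI 1640 containing 0.5% w/v Albumax, 24 mM bicarbonate and gentamycin. A drop in luciferase activity indicates inhibition.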
# HCMV antiviral: inhibitors of human cytomegalovirus. activity change, negative = inhibition, % at 57.5 µM. 410,000 tested, 4.5% active. HFF cells, HCMV-luciferase reporter, 72 h; stronger effect = lower value. AID 1259415; in the data active = activity change below about -60%; inconclusive = no clear call, values can overlap the other calls; inactive = above about -39%; note: % is set by controls: 0 for no effect and ±100 for the full control effect
#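 HFF cells seeded 16 h at 37C, treated with compounds, infected with luciferase-reporter HCMV at MOI 1 PFU/cell; luciferase read at 72 h post infection, normalized to buffer-only and Salinomycin controls.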
# Sm TGR block: S. mansoni TGR enzyme inhibition. Potency, µM (top dose mostly 114 µM), inactives show at the highest dose activity change, negative = inhibition, most hits filed as inhibitors. AID 485364. 360,000 tested, 3% active. Q962Y6. purified TGR, DTNB reduction, TNB absorbance 405 nm; note: potency is the fitted concentration of half-maximal effect; % is set by controls: 0 for no effect and ±100 for the full control effect; nearly all actives have a fitted effect of over 60% in size
#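 TGR 20 nM + NADPH 100 uM (dispensed conc.), cpd preinc 15 min RT; start with NADPH (500 uM addition) then DTNB (15 mM addition). Kinetic TNB absorbance, 405 nm filter. Four-parameter Hill fit across titration.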
# Active calls of the source: *; ? = inconclusive; · = no result shown; [ ] = dose if it differs, or a comment. Unless noted, calls come from the whole dose curve; as a rule, active = well fitted curve in the direction sought with a large enough effect; inconclusive = small, poorly fitted or top-dose-only effect, or another doubt; inactive = no such curve, though single readings can be large; an effect the other way counts as inactive or inconclusive.
SMILES,SARS PLP yeast,HCV inhibitor,Pf growth 96h,Pf growth 48h,HCMV antiviral,Sm TGR block
O=c1c(Oc2ccccc2Br)c(C(F)(F)F)oc2c(CN3CCCC3)c(O)ccc12,-7.7%,13.9%,2.08µM*,10.4µM*,42.4,-20.1%
CN(C(=O)c1cccc(NC(=O)Cc2ccc(NC(=O)C3CCCN(C(=O)CCc4ccccc4)C3)cc2)c1)C1CCCC1 (configuration not stated),·,?,·,·,-71.6*,·
COc1cc(CN2CCC(C(=O)NCC(C)(C)CN(C)C)CC2)ccc1OCc1ccccc1,-0.6%,?,?,9.28µM*,-93.9*,3.8%
CCCC[n+]1c2ccccc2cc2ccccc21,-11.1%,6.31µM*,0.0%,?,?,?
Oc1ccccc1/C=N/N1CCN(c2ccccn2)CC1,-1.2%,10.3%,42.3%,85.6%,-28.0,3.7%
COc1ccccc1-c1coc2c(CN3CCC(C)CC3)c(O)ccc2c1=O,1.3%,5.7%,?,11.7µM*,97.8,-3.9%
Cc1cccc(N2CCN(C(=O)COc3cccc4c3OC(C)(C)C4)CC2)c1C,-54.1%,?,?,?,17.8,-7.4%
Oc1c(C(c2ccccc2F)N2CCN(c3ccccc3F)CC2)sc2nc(-c3ccco3)nn12 (configuration not stated),·,·,·,·,-8.2,-0.7%
CC1Cc2ccccc2N1C(=O)CSc1nnc2c(n1)[nH]c1ccc(F)cc12 (configuration not stated),-4.3%,2.4%,-90.0%,1.47µM*,-23.8,-2.1%
CNc1ccc(Br)cc(C(=O)/C=C/c2cccc(Cl)c2Cl)c1=O,0.2%,?,?,?,51.4,2.51µM*
CCOC(=O)C1(Cc2ccccc2C)CCCN(Cc2cc(OC)c(O)c(OC)c2)C1 (configuration not stated),-0.8%,-6.7%,-27.4%,?,20.7,4.47µM*
Cc1cc(S(=O)(=O)ON2C(=O)c3ccccc3C2=O)ccc1F,-9.7%,1.8%,19.4%,29.5%,3.2,0.794µM*
CCOC(=O)C1(Cc2cccc(OC)c2)CCN(CCO)CC1,0.0%,-14.0%,?,-1.1%,42.9,0.8%
Cc1cc2oc(=O)cc(CN3CCCCC3)c2cc1O,0.8%,-20.3%,39.0%,11.5%,-3.1,-14.2%
O=[N+]([O-])c1c(C(Cl)Cl)nn(-c2ccc(Cl)cc2)c1N1CCCCC1,-88.0%,?,?,?,-29.0,0.0%
CCOC(=O)c1ccc(NC(=O)c2ncn3c2C(=O)NC[C@H]3C)cc1,·,·,·,·,-30.9,·
CC(C)C1Cc2c(sc3ncnc(NN)c23)CO1 (configuration not stated),-1.9%,?,?,?,?,17.2%
O=C(CSc1n[nH]c(=O)[nH]c1=O)Nc1ccc(Br)cc1Br,-1.4%,9.8%,-20.7%,-18.4%,-29.6,-7.1%
O=S(=O)(c1ccccc1)N1CCN(Cc2ccccc2)CC1,-3.2%,12.4%,?,16.1%,-4.5,-6.5%
O=C(O)Cc1c[nH]c2ccccc12,·,27.2%,·,·,·,·
CCOC(=O)c1ccc(NC(=O)C(C)Sc2nc(=O)cc(N)n2CCc2ccccc2)cc1 (configuration not stated),·,·,·,·,2.3,0.3%
Cc1ccc(S(=O)(=O)Nc2cccc3cccnc23)c([N+](=O)[O-])c1,-8.1%,?,0.7%,2.62µM*,-98.1*,2.0%
Cc1oc(S(=O)(=O)N2CCCCC2)cc1NC(=O)Nc1ccc(Cl)cc1,-0.7%,-20.4%,?,?,-25.0,35.5µM*
O=C(COC(=O)/C=C/c1ccco1)NCCN1C(=O)CSC1=O,·,3.4%,·,·,-23.6,·
Cc1nn(-c2ccccc2)c(Cl)c1/C=N/NC(=O)CNC(=O)c1ccccc1Cl,4.8%,?,1.85µM*,27.6%,?,0.7%
SMILES,SARS PLP yeast,HCV inhibitor,Pf growth 96h,Pf growth 48h,HCMV antiviral,Sm TGR block
CCCOc1ccc(C(=O)CCC(=O)OCC(=O)N2CCN(S(=O)(=O)c3ccc(C)cc3C)CC2)cc1,·,15.0%,·,·,-33.8,·
CN(CC(=O)Nc1ccc(F)c(F)c1F)C(=O)/C=C/c1ccco1,-16.7%,2.1%,·,·,12.6,·
Cc1ccc(-c2cc(C(=O)N3CCCC3)c3ccccc3n2)s1,-5.1%,-13.3%,?,-7.1%,71.5,6.9%
S=C(Nc1ccccc1)Nc1ccccc1Br,0.6%,8.4%,29.1%,13.3%,-32.0,44.7µM*
O=C1CC(/C=C/c2ccncc2)=Nc2ccccc2N1,-10.1%,?,?,14.0%,-98.6*,?
CCc1cc2c(=O)oc(-c3ccc(Br)cc3)nc2s1,-2.5%,3.1%,?,-1.2%,-16.4,2.1%
CCN(CC)S(=O)(=O)c1ccc(NC(=O)c2ccc(OCC3CCCO3)cc2)cc1 (configuration not stated),12.5%,6.31µM*,9.28µM*,9.28µM*,-89.9*,-9.5%
CC1=C(C(N)=O)C(c2cccc(C)c2)n2nc(-c3ccc(Cl)cc3)nc2N1 (configuration not stated),·,·,·,·,139.0,1.7%
O=C(CC1C(=O)OCCN1Cc1ccccc1)Nc1cccc(C(F)(F)F)c1 (configuration not stated),·,·,·,·,-1.0,?
O=S(=O)(NC1CCN(S(=O)(=O)c2c(F)cccc2F)CC1)c1ccc2c(c1)OCCO2,-1.4%,·,·,·,11.6,·
COc1ccc(C)cc1NS(=O)(=O)c1ccc(-c2cnc(C3CC3)o2)cc1,-1.7%,?,?,?,-102.8*,3.4%
O=C(NC1CC1)c1ccc(CSCc2cccc(F)c2)o1,-3.7%,?,-8.7%,·,49.9,35.5µM*
COc1ccc(C2CN=NC2C(=O)c2ccccc2)cc1 (configuration not stated),-0.6%,-25.8%,9.28µM*,14.7µM*,-64.4*,?
O=C(Nc1ccc(-n2nncc2-c2ccco2)cc1)c1cccc(F)c1,1.9%,?,?,-26.2%,-34.6,?
CCOC(=O)N1CCC(N2Cc3cccc(C(=O)NCc4ccc(OC)cc4)c3C2=O)CC1,-40.3%,8.2%[0.335 µM],-0.9%,7.38µM*,·,-3.2%
CC(=O)c1cccc(NC(=O)Cn2cnc(S(=O)(=O)N3CCc4ccccc43)c2)c1,6.7%,?,?,-3.5%,-35.9,1.1%
CC(=O)N1CCc2cc(Br)cc(S(=O)(=O)N3CCC(C(=O)Nc4ccc(C(C)C)cc4)CC3)c21,·,·,·,·,-29.7,0.5%
CC(=O)C1=C(OC(=O)C(C)C)c2ccccc2S(=O)(=O)N1Cc1ccccc1,·,·,·,·,0.2,-29.3%
COc1ccc(C(=O)N/N=C\c2ccoc2)cc1,-6.9%,24.2%,4.65µM*,6.2%,26.4,-25.6%
Cc1ccc(NC(=O)c2cc(-c3ccc(C)c(C)c3O)n[nH]2)cc1C,-5.1%,?,?,?,7.0,10.8%

# High-throughput results deposited in PubChem BioAssay by National Center for Advancing Translational Sciences (NCATS).
